# According to PubChem BioAssay AID1345082 (National Center for Advancing Translational Sciences (NCATS), 2018):
# Out of some 94,000 compounds screened, about 4,000 (4.3%) were called active. Inconclusive results (about 29%) are left out. Calls follow the shape of the dose curve; as a rule, active = well fitted inhibition curve with a large enough effect; inconclusive = small, poorly fitted or top-dose-only effect; inactive = no such curve, though single readings can be large or run the other way. The list comes from a sample in which actives are over-represented; it also holds similar structures and randomly drawn compounds. Entries that show only a call come without a potency.
# Assay: Cytotoxic Profiling in NIH 3T3 Cell Line of Diverse Libraries Using Quantitative High-Throughput Screening; also: nearly all actives have a fitted effect of over 55% in size
# Conditions: NIH 3T3 viability, CellTiter-Glo ATP luminescence, 48-72 h; series mostly up to 96.7 µM
# Procedure, shortened: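 Cells were seeded at 400 per well, treated with pin-transferred compound, and kept 48 or 72 hr at 37 °C before CellTiter-Glo addition and luminescence imaging of cellular ATP.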
# Potency is read from the fitted curve at half-maximal effect.
row,SMILES,Potency
1,CCN1c2cc(C(=O)NCc3cccc(F)c3)ccc2C(=O)N2CCCCCC21 (stereo unspecified),inactive
2,COc1ccc(CN2C(=O)CO[C@H]3CN(C(=O)C4CC4)C[C@H]32)cc1,inactive
3,O=C(Nc1cccc(F)c1)c1cc2n(n1)CC(c1ccc(Cl)cc1)OC2 (stereo unspecified),inactive
4,CN1C(=O)c2cccn2CC1C(=O)NC1CCN(Cc2ccccc2)CC1 (stereo unspecified),inactive
5,CN1CCC(NC(=O)C2CCCN(S(=O)(=O)c3ccccc3)CCC(=O)NCC2)CC1 (stereo unspecified),inactive
6,CC(=O)NC1(C)CCN(Cc2cccc(-c3ccc(C(=O)c4ccccc4)cc3)c2)C1 (stereo unspecified),35.5 µM (active)
7,O=C1CCCN1CCCN1C(=O)[C@@H]2C[C@@H](O)CN2C2(CN(C3CCOCC3)C2)C1=O,inactive
8,Cc1cc(C(=O)N2CCn3nc(C(=O)Nc4ccccc4)cc3C2)cc(=O)[nH]1,inactive
9,COc1ccccc1N1CCN(C(=O)C2CCCN(C(=O)c3ccccc3)CCC(=O)NCC2)CC1 (stereo unspecified),inactive
10,Cc1ccc(S(=O)(=O)N2C[C@@H](F)C[C@H]2C(=O)N2CCCCC2)cc1Cl,inactive
11,COc1ncccc1CNC[C@H]1COCc2nc3cc(C(F)(F)F)ccc3n21,inactive
12,Cc1cc(Cn2cc3c4c(cccc42)[C@H](CC(C)C)N[C@H](C(=O)N2CCCCCC2)C3)no1,31.6 µM (active)
13,CNC(=O)c1cc(C2CC2)nc2onc(C3CCCN(C(=O)OC)C3)c12 (stereo unspecified),inactive
14,O=C1CCN(C2CCCC2)CCOCCN1,inactive
15,COc1ccccc1CN(C(=O)c1cccc(-c2noc(C)n2)c1)C1CC1,inactive
16,COc1ccc(NC(=O)CC2CCOCC2)cc1,inactive
17,Cc1noc(C)c1[S+](=O)([O-])NC1CCN(Cc2cccc(-c3ccc(F)c(F)c3)c2)CC1,14.1 µM (active)
18,O=C(NCc1ccc2c(c1)OCO2)c1noc(-c2ccc(F)cc2)n1,inactive
19,O=C(NCc1ccc(F)cc1)C1CCN(c2nccc(Nc3ccccc3F)n2)CC1,44.7 µM (active)
20,O=C1c2cc(N3CCOCC3)nc(-c3cccnc3)c2CN1C1COC1,8.91 µM (active)
21,COC(=O)N1CCN(C(=O)c2cccc(-c3cccc(OC)c3)c2)CC1,inactive
22,O=Cc1ccccc1-c1ccc(O)cc1,79.4 µM (active)
23,CCc1noc(-c2cn(C3CCN(C(=O)c4ccc(Cl)cc4)C3)nn2)n1 (stereo unspecified),inactive
24,CN1CCC(N2CCC[C@H]2c2nc(-c3ccc(OC4CCCCC4)nc3)no2)CC1,28.2 µM (active)
25,Cc1ccc(-c2ccc3nnc(CNC(=O)c4ccncc4)n3n2)cc1C,inactive
26,COCCNC(=O)c1ccc2nnc(-c3cccc(C(F)(F)F)c3)n2c1,inactive

row,SMILES,Potency
1,Cc1ccc(Cl)cc1NC(=O)CN1C(=O)NC(c2ccc(Cl)cc2)C2=C1COC2=O (stereo unspecified),35.5 µM (active)
2,CC1=C[C@@H](CN2CCOCC2)[C@H](C(C)C)C[C@H]1Cc1nnc(-c2ccc([N+](=O)[O-])cc2)o1,35.5 µM (active)
3,CCc1nnc([C@@H]2CC(F)(F)CN2C(=O)c2cc(C)oc2C)o1,inactive
4,Cc1nn(-c2ccc(C(C)C)cc2)c(C)c1[C@@H]1C=C[C@@H](NC(=S)NCC(C)C)C1,22.4 µM (active)
5,CC(C)NC(=O)C1CCC(=O)N1C1CCN(C(=O)c2ccc3c(c2)OCO3)CC1 (stereo unspecified),inactive
6,Cc1ccccc1S(=O)(=O)N1C[C@@H]2CCCN3CCC[C@@H]([C@H]23)[C@H]1CCCC(=O)N1CCOCC1,inactive
7,CCc1cc(=O)n(CC(=O)Nc2ccccc2F)c(-c2cccc(F)c2)n1,inactive
8,Cc1ccc(CCN2C[C@]34C=C[C@H](O3)C(C(=O)N(C)Cc3nccn3C)C4C2=O)cc1 (stereo partly specified),inactive
9,CC(=O)NC1CC2(CCN(C(=O)Cc3c[nH]c4ccccc34)CC2)c2ccccc21 (stereo unspecified),inactive
10,COc1ccccc1C(=O)N1CCC2(CC1)C(=NC1CCCCC1)NC(=O)N2c1cccnc1,inactive
11,C[S+](=O)([O-])N1Cc2ccccc2OC2(CCN(C(=O)Cc3cccc(O)c3)CC2)C1,inactive
12,N[C@@H](Cc1cnc[nH]1)C(=O)N1CCC(c2cc(N3CCCC3)ncn2)CC1,inactive
13,COc1ccccc1CN1CC[C@@H](CO)N(C)c2ncccc2C1,35.5 µM (active)
14,O=C1CCN([C@@H]2CCC[C@H]2O)c2cc3c(cc2CN1Cc1ccccc1)OCO3,inactive
15,Cc1nc2scc(CC(=O)NC(C)C)n2c(=O)c1-c1cc(C)n(-c2cccc(Cl)c2)n1,inactive
16,COCC(=O)Nc1ccc([C@@H](O)[C@H]2COCC(=O)N2Cc2ccc(C(F)(F)F)cc2)cc1,inactive
17,CC(=O)N[C@@H]1CN(Cc2cn[nH]c2-c2ccc(F)cc2)C[C@H]1CO,inactive
18,COC(=O)c1ccc(CN2C(=O)[C@@H]3C[C@@H](O)CN3C3(CN(Cc4cccc(F)c4)C3)C2=O)cc1,inactive
19,CNC(=O)[C@@H]1CN(C(=O)c2n[nH]c3ccccc23)C[C@H]1COC,inactive
20,Cc1ccccc1C(=O)N1CCC2(CC1)OCC(C(=O)N1CCOCC1)N2C(=O)c1cccc(F)c1 (stereo unspecified),inactive
21,COc1ccc(OC2CCN(C(C)=O)CC2)c(C(=O)N(C)Cc2ccc3nccnc3c2)c1,inactive
22,CCC(C)NC(=O)Cc1csc2nc(C)c(-c3cc(C)n(-c4ccc(C(C)C)cc4)n3)c(=O)n12 (stereo unspecified),inactive
23,CC1(C)[C@H](Cc2cc(CC3CCCCC3)on2)C[C@@H]1NC1CCOCC1,31.6 µM (active)
24,Cc1cc(C(=O)NCC2(COc3cccnc3)C[C@@H](O)[C@@H](O)C2)n(C)n1 (stereo partly specified),inactive
25,Cc1ccc(C2Cn3nnc(-c4noc(-c5ccccc5C)n4)c3CO2)cc1 (stereo unspecified),inactive
